Records with an inconclusive call do not appear. Activity calls are given as the source filed them. The call rests on the fitted dose curve; in most records, active means well fitted curve in the direction sought with a large enough effect in the repeat runs; inconclusive means weak or mixed curves; inactive means no such curve, though single readings can be large; an effect the other way counts as inactive or inconclusive.
Key:
[1] = Human pregnane X receptor (PXR) small molecule agonists, qHTS cell viability counter screen (AID 1346977); further: nearly all actives have a fitted effect of over 50% in size
Procedure, shortened: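 Tox21 qHTS format; PXR-Luc HepG2, 2,000/well, charcoal-stripped FBS 5%. Cpd exposure 24hr. Read: CellTiter-Fluor fluorescence, multiplexed with luciferase.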

[2] = Caspase-3/7 induction in HepG2 cells by small molecules, qHTS assay (AID 1346978); further: nearly all actives have a fitted effect of over 15% in size
Procedure, shortened: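 Wild-type HepG2 cells, 2,000/well, settled 5 hr at 37 C and 5% CO2, then compound-treated for 17 hr; caspase-3/7 activity read by luminescent Caspase-Glo 3/7 after 30 min at room temperature.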

[3] = Caspase-3/7 induction in CHO-K1 cells by small molecules, qHTS cell viability counter screen (AID 1346979); further: nearly all actives have a fitted effect of over 35% in size; further: potency means the concentration at half of the fitted maximal effect
Procedure, shortened: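 CellTiter-Fluor viability check, qHTS format: wild-type CHO-K1, 16hr compound treatment, 1hr reagent incubation, fluorescence read.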

[4] = Caspase-3/7 induction in HepG2 cells by small molecules, qHTS cell viability counter screen (AID 1346981); further: nearly all actives have a fitted effect of over 30% in size; further: potency means the concentration at half of the fitted maximal effect; on activity change, negative = cytotoxicity: series mostly up to about 92 µM
Procedure, shortened: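 Wild-type HepG2 cells (2,000/well) were allowed to settle for 5 hr at 37 C, 5% CO2, then dosed with compounds in DMSO by pin transfer. After 16 hr at 37 C, CellTiter-Fluor was added and fluorescence read 1 hr later.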

[5] = molecular target: Nuclear receptor subfamily 1 group I member 2 (Homo sapiens) (UniProt O75469); assay: Human pregnane X receptor (PXR) small molecule agonists, qHTS assay (AID 1346982); further: nearly all actives have a fitted effect of over 35% in size; further: potency means the concentration at half of the fitted maximal effect
Nuclear receptor subfamily 1 group I member 2 (Homo sapiens), sequence (O75469 whole entry, looked up): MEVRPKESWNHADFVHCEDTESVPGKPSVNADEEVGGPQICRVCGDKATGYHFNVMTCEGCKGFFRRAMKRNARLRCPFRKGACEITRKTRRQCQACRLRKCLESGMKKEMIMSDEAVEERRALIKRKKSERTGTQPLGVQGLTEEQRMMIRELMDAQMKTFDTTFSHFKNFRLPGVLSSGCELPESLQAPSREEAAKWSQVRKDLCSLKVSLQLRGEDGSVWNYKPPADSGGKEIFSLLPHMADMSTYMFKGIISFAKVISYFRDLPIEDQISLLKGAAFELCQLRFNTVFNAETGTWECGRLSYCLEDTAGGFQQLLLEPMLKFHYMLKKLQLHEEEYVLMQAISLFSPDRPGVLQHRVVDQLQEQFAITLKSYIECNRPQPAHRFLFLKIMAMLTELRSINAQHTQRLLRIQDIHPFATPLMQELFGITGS
Procedure, shortened: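 PXR-Luc HepG2 cells (CYP3A4 promoter-driven luciferase) were seeded in medium with 5% charcoal-stripped FBS, left 5 hr at 37 C, then exposed to compounds in DMSO for 24 hr. Luminescence was read after ONE-Glo addition.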

[6] = molecular target: Cytochrome P450 2D6 (Homo sapiens) (UniProt P10635); assay: Cytochrome P450 Family 2 Subfamily D Member 6 (CYP2D6) small molecule antagonists: luciferase reporter qHTS assay (AID 1671196); further: series mostly up to about 120 µM; nearly all actives have a fitted effect of over 50% in size
Cytochrome P450 2D6 (Homo sapiens), sequence (P10635 whole entry, looked up): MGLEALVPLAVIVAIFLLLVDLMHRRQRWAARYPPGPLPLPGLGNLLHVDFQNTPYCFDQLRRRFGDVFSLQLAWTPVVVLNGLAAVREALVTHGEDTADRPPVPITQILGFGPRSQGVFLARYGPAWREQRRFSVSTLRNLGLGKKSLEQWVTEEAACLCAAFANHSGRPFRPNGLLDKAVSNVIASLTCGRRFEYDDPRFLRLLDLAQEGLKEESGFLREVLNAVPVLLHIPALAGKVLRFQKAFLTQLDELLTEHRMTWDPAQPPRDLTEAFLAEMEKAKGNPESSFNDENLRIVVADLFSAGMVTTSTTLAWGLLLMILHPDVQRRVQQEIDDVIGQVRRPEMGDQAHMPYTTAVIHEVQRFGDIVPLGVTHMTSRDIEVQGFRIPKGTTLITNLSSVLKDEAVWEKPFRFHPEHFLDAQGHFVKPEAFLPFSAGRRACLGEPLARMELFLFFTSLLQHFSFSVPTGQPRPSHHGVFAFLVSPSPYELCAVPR
Procedure, shortened: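 CYP2D6 enzyme–substrate mix was held with compound for 10 min at room temperature, then NADPH regeneration solution was added and the reaction ran 1 h at room temperature. Luciferin product was detected by luminescence after 20 min with detection reagent.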

[7] = molecular target: Cytochrome P450 2C19 (Homo sapiens) (UniProt P33261); assay: Cytochrome P450 Family 2 Subfamily C Member 19 (CYP2C19) small molecule antagonists: luciferase reporter qHTS assay (AID 1671197); further: nearly all actives have a fitted effect of over 65% in size; further: potency means the concentration at half of the fitted maximal effect; on activity change, negative = inhibition: series mostly up to about 120 µM
Cytochrome P450 2C19 (Homo sapiens), sequence (P33261 whole entry, looked up): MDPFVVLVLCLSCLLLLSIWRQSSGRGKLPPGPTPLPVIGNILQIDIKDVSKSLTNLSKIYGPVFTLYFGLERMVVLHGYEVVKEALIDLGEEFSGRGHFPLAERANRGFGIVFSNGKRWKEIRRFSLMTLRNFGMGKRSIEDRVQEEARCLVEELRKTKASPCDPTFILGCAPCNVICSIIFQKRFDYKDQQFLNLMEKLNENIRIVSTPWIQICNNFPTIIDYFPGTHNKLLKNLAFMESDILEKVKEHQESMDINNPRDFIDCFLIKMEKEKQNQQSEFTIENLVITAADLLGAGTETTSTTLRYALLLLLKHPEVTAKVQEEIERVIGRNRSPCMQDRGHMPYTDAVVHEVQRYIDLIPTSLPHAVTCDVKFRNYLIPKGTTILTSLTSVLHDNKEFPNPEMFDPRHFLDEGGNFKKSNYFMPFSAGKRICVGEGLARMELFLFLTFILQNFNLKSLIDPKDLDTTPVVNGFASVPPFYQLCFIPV
Procedure, shortened: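 P450-Glo CYP2C19 screening system; proluciferin substrate; DMSO compound stocks; 10 min RT preincubation; NADPH regeneration, 1 h at 37C; luciferin detection reagent, 20 min RT; luminescence as RLU.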

[8] = molecular target: Cytochrome P450 2C9 (Homo sapiens) (UniProt P11712); assay: Cytochrome P450 Family 2 Subfamily C Member 9 (CYP2C9) small molecule antagonists: luciferase reporter qHTS assay (AID 1671198); further: nearly all actives have a fitted effect of over 50% in size; further: potency means the concentration at half of the fitted maximal effect; on activity change, negative = inhibition: series mostly up to about 120 µM
Cytochrome P450 2C9 (Homo sapiens), sequence (P11712 whole entry, looked up): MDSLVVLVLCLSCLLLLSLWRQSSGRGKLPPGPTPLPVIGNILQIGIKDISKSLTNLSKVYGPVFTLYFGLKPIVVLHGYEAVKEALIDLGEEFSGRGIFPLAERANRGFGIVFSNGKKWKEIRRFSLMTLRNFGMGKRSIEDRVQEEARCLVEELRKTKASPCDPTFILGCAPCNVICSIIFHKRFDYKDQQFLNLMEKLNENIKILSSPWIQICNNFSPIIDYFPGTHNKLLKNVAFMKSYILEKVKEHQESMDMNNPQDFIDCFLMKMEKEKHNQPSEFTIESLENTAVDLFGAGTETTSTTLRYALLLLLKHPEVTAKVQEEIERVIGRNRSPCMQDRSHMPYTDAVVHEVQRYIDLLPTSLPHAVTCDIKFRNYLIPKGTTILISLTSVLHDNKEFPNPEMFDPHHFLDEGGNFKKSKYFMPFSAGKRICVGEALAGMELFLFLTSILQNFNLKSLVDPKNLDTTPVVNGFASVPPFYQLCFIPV
Procedure, shortened: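 P450-Glo proluciferin substrate with CYP2C9 enzyme; 10 min RT preincubation, then NADPH regeneration 1 h at 37C; luciferin detection reagent 20 min RT, luminescence in relative luminescence units.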

[9] = molecular target: Cytochrome P450 1A2 (Homo sapiens) (UniProt P05177); assay: Cytochrome P450 Family 1 Subfamily A Member 2 (CYP1A2) small molecule antagonists: luciferase reporter qHTS assay (AID 1671199); further: series mostly up to about 120 µM; nearly all actives have a fitted effect of over 50% in size
Cytochrome P450 1A2 (Homo sapiens), sequence (P05177 whole entry, looked up): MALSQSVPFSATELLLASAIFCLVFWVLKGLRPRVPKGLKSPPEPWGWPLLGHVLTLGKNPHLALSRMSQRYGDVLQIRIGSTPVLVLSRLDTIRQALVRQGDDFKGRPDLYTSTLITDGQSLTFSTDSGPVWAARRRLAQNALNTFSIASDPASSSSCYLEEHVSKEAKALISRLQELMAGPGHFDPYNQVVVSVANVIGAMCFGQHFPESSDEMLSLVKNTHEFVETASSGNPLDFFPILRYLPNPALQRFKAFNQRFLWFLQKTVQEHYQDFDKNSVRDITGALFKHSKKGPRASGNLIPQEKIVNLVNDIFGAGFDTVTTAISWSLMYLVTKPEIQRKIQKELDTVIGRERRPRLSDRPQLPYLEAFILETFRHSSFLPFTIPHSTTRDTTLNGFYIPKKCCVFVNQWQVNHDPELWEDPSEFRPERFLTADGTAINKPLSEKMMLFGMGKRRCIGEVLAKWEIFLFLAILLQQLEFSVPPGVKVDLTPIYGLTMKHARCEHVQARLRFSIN
Procedure, shortened: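 Human CYP1A2 activity measured with a P450-Glo proluciferin substrate; compounds in DMSO preincubated 10 min at room temperature with enzyme-substrate mix, then NADPH regeneration system added for 1 h. Luciferin detection reagent, 20 min, luminescence read.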

[10] = molecular target: Voltage-gated inwardly rectifying potassium channel KCNH2 (Homo sapiens) (UniProt Q12809); assay: Human Ether-a-go-go-Related Gene (hERG) channel small molecule antagonists: fluorescence cell-based qHTS assay (AID 1671200)
Voltage-gated inwardly rectifying potassium channel KCNH2 (Homo sapiens), sequence (Q12809 whole entry, looked up): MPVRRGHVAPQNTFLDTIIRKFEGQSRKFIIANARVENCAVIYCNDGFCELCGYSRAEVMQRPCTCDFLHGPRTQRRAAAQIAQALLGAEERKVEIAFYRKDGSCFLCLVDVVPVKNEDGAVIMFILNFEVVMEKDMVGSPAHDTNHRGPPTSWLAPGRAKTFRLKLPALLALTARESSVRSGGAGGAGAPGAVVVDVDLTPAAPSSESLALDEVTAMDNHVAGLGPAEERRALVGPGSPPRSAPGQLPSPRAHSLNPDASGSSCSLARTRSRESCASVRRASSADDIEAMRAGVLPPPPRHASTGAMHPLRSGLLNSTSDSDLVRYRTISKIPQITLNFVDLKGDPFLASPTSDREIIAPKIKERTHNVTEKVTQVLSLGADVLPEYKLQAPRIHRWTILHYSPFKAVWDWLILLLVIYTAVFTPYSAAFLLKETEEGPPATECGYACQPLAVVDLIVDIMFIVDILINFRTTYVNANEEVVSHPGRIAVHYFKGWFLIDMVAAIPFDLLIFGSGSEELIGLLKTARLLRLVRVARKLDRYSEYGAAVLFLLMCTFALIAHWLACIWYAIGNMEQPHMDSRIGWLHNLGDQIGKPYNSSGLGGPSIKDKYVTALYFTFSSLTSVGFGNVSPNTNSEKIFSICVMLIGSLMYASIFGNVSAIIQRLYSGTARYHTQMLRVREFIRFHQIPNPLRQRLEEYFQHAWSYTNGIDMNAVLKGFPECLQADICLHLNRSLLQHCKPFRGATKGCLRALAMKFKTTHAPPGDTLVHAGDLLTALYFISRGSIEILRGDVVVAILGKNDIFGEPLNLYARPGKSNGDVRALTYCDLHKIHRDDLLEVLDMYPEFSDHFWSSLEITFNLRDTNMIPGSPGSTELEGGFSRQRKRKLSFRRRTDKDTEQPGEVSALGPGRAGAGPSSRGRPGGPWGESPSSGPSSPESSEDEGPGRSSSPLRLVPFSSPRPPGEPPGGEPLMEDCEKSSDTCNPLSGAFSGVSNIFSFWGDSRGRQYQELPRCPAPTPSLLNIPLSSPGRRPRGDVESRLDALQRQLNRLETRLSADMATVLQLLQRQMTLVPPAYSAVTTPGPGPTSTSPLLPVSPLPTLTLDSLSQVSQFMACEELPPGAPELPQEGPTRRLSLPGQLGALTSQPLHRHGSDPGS
Procedure, shortened: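 Kinetic two-minute fluorescence traces, sampled at 1 s, were collected following thallium stimulus of U2OS cells (1000 per well) that had been cultured overnight at 37 C and loaded with FluxOR II.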

[11] = molecular target: Cytochrome P450 3A4 (Homo sapiens) (UniProt P08684); assay: Cytochrome P450 Family 3 Subfamily A Member 4 (CYP3A4) small molecule antagonists: luciferase reporter qHTS assay (AID 1671201)
Cytochrome P450 3A4 (Homo sapiens), sequence (P08684 whole entry, looked up): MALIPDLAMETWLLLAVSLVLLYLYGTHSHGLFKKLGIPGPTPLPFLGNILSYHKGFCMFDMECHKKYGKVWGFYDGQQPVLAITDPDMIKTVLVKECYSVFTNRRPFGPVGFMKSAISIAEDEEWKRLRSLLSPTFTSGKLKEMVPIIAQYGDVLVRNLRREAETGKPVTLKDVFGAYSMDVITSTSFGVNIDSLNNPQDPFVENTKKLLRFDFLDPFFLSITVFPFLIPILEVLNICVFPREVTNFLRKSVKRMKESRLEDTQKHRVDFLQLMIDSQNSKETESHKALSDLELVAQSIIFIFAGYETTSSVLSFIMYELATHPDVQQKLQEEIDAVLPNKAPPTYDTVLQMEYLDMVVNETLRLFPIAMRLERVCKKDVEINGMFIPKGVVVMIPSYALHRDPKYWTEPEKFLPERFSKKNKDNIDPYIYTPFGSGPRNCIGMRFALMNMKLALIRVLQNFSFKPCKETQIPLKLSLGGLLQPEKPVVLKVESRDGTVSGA
Procedure, shortened: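 Proluciferin-to-luciferin conversion by CYP3A4, NADPH-regenerated, 1 h RT; luminescence read as RLU. Ketoconazole as control.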

[12] = molecular target: Nuclear receptor subfamily 1 group I member 2 (Rattus norvegicus) (UniProt Q9R1A7); assay: Rat pregnane X receptor (rPXR) activation by small molecules, qHTS assay (AID 1346983); conditions: rPXR luciferase reporter cells, One-Glo luminescence, 24 h; stronger effect = higher value; further: nearly all actives have a fitted effect of over 20% in size
Nuclear receptor subfamily 1 group I member 2 (Rattus norvegicus), sequence (Q9R1A7 whole entry, looked up): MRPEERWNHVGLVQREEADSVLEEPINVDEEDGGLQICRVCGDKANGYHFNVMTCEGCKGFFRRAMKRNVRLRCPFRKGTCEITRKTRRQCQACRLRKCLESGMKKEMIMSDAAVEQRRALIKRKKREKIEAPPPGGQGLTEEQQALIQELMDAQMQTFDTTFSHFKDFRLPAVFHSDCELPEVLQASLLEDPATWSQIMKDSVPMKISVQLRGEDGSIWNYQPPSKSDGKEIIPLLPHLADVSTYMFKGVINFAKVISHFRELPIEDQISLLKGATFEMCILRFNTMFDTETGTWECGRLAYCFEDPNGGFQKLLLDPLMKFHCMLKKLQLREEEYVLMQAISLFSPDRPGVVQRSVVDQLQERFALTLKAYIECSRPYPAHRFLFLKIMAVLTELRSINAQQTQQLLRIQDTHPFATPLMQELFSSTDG
Procedure, shortened: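 Cell-based rPXR activation assay: rPXR cells, 2,000 per well, rested 5hr at 37 C, then exposed to compounds in DMSO for 24 hr at 37 C. Luciferase activity read by One-Glo luminescence after 30 min at room temperature.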

[13] = Caspase-3/7 induction in CHO-K1 cells by small molecules, qHTS assay (AID 1346980); further: nearly all actives have a fitted effect of over 15% in size
Procedure, shortened: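 Wild-type CHO-K1 cells exposed to compounds for 17hr at 37 C, 5% CO2. Caspase-3/7 activity then measured by Caspase-Glo 3/7 luminescence after 30min at room temperature.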
On the % scale 0 is the no-effect control and ±100 the full control effect.

Clc1sc(Cl)c(Cl)c1Cl
inactive: Potency [1] | Potency [2] | Potency [3] | Potency [4] | Potency [5] | Potency [6] | Potency [7] | Potency [8] | Potency [9] | Potency [10] | Potency [11]

C[C@H]1NCc2cc(-c3ccc4c(=O)c(C(=O)O)cn(C5CC5)c4c3OC(F)F)ccc21
inactive: activity change, negative = cytotoxicity [1] 2.7% [at 19 µM] | caspase activation [2] -1.73% [at 19 µM] | activity change, negative = cytotoxicity [3] 0.359% [at 19 µM] | activity change, negative = cytotoxicity [4] -1.4% [at 19 µM] | activation [5] -6.61% [at 19 µM] | activity change, negative = inhibition [7] -6.59% [at 23.6 µM] | activity change, negative = inhibition [10] -3.88% [at 15.8 µM] | activity change, negative = inhibition [11] 10.5% [at 23.6 µM]

O=C(O)CN(CCN(CC(=O)O)CC(=O)O)CC(=O)O
inactive: activity change, negative = cytotoxicity [1] 0.665% [at 3.27 µM] | caspase activation [2] -0.861% [at 3.27 µM] | activity change, negative = cytotoxicity [3] 5.31% [at 3.27 µM] | activity change, negative = cytotoxicity [4] -2.26% [at 3.27 µM] | max activation [12] -0.541% | activity change, negative = inhibition [10] -1.4% [at 2.72 µM]

O=[N+]([O-])c1ccc(F)c(Cl)c1
inactive: Potency [2] | Potency [3] | Potency [13] | Potency [4] | Potency [5] | Potency [6] | Potency [10] | Potency [11]
active: Potency [7] 79.9 µM

CC(C)(C)c1csc(-c2cc3cc(OCc4ccccc4CC(=O)O)ccc3o2)n1
active: Potency [3] 61.1 µM | Potency [4] 68.6 µM | Potency [5] 61.1 µM | Potency [8] 56.4 µM
inactive: Potency [2] | Potency [13] | Potency [6] | Potency [7] | Potency [9] | Potency [10] | Potency [11]

Reference: PubChem BioAssay (Tox21)
